Common to all, as to experiment: DAPPL (digital affinity profiling via proximity ligation, sequencing); 10 mM Tris-HCl pH 7.5, 50 mM NaCl, 1 mM DTT, 4% glycerol, room temperature, 30 min; GST-TFs on glutathione beads, 16-mer random dsDNA library, 0.1% formaldehyde crosslink after washing; high values mean tight binding
Common to all, as to settings: protein: recombinant; tags: N-terminal GST; dsDNA, one strand shown

In one test the target is T1, FLI1 (Homo sapiens, UniProt Q01543 1-452).
T1 sequence: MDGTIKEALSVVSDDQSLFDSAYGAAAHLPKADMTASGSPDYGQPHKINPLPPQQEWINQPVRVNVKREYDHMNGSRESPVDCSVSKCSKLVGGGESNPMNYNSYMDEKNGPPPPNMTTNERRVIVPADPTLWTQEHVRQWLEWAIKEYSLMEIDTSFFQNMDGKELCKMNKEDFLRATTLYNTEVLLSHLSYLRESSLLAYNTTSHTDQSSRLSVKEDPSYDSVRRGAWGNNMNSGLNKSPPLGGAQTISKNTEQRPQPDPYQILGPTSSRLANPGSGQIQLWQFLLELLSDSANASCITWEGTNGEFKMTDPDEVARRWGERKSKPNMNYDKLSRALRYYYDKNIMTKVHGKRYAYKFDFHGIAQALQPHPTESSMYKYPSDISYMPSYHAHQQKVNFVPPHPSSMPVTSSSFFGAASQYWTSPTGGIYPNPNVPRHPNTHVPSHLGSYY
The gist of the method:
(§1)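 Human transcription factors carrying a GST fusion were produced in yeast, bound to glutathione beads, tagged with DNA barcodes and pooled together with a tag-only sample. Each pool was held with 200 nmole of a random double-stranded 16-mer DNA library in Tris/NaCl/DTT/glycerol buffer for 30 min at room temperature, then washed, crosslinked in 0.1% formaldehyde, proximity-ligated with BsaI/T4 ligase (1 h, 37 °C), PCR-amplified and sequenced on an Illumina NextSeq500. Binding signal is the read frequency of each hexamer for a given factor divided by its frequency in the tag-only sample.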

Another test deals with T2, ELK1 (Homo sapiens, UniProt P19419 1-428).
T2 sequence: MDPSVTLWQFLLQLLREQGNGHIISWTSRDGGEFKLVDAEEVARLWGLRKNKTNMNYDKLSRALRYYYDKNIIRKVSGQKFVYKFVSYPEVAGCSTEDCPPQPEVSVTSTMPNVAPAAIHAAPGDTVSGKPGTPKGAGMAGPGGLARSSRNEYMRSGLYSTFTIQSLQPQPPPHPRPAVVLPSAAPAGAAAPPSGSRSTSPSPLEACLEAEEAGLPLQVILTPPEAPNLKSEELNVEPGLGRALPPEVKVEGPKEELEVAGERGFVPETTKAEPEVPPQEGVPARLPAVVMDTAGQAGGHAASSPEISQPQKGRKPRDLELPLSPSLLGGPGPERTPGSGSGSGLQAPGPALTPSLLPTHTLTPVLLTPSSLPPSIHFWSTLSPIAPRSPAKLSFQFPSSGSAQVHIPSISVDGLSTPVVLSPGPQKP
The gist of the method:
as §1

The next test concerns the target T3, GABPA (Homo sapiens, UniProt Q06546 1-454).
T3 sequence: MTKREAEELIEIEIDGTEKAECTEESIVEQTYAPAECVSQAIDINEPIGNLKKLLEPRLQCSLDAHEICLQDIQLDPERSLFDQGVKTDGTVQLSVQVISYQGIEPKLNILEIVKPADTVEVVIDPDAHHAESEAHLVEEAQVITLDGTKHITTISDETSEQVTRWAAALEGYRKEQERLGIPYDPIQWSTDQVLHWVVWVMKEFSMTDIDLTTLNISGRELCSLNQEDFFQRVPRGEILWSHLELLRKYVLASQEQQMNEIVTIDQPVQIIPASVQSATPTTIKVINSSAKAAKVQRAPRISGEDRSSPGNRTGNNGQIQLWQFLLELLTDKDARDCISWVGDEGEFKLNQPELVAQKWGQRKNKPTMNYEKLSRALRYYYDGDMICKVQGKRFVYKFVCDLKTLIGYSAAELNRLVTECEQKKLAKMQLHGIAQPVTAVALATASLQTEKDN
The gist of the method: as §1

The next test deals with T4, ERG (Homo sapiens, UniProt P11308 1-479).
T4 sequence: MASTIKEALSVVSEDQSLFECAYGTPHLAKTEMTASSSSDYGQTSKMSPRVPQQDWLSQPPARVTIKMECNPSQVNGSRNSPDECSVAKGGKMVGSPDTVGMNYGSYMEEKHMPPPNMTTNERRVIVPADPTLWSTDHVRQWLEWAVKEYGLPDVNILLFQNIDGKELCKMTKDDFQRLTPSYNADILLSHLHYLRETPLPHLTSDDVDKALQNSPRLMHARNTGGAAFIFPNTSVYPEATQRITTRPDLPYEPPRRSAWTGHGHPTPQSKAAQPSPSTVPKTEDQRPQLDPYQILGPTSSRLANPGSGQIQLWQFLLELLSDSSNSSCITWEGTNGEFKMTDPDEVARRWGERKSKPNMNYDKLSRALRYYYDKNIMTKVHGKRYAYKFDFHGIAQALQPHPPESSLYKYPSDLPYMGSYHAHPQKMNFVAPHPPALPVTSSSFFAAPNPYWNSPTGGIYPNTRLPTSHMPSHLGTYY
The gist of the method: as §1

For another test, the target named is ELF1 (Homo sapiens, UniProt P32519 1-619). The gist of the method: as §1
ELF1, sequence (P32519 whole entry): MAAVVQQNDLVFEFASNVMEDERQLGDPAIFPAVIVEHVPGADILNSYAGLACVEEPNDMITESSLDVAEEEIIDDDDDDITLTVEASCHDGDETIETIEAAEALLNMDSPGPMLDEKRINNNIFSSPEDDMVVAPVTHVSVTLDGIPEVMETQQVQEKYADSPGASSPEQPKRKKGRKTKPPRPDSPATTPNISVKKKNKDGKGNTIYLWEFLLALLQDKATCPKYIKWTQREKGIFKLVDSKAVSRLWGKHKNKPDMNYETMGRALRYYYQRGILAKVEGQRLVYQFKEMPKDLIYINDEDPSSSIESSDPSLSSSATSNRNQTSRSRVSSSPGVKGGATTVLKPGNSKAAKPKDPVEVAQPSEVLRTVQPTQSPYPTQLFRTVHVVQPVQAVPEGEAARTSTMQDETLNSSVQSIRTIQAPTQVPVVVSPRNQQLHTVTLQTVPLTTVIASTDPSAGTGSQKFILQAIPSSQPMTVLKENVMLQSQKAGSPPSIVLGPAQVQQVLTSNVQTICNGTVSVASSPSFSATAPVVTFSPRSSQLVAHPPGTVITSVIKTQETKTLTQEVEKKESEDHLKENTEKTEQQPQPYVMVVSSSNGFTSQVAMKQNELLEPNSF
A further test concerns the target T5, EHF (Homo sapiens, UniProt Q9NZC4 1-300).
T5 sequence: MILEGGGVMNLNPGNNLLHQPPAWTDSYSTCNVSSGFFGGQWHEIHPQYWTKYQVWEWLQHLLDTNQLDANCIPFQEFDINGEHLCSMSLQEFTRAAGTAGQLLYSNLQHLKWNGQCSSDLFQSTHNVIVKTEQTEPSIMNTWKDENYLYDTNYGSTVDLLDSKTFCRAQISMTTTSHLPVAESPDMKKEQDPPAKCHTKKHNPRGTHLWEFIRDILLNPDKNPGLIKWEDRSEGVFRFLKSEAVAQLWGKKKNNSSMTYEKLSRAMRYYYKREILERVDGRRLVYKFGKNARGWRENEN
The gist of the method: as §1

The target of another test is SPI1 (Homo sapiens, UniProt P17947 1-270). The gist of the method:
as §1

For a further test, the target named is SPIB (Homo sapiens, UniProt Q01892 1-262). The gist of the method:
as §1

The next test concerns the target T6, ELK3 (Homo sapiens, UniProt P41970 1-407).
T6 sequence: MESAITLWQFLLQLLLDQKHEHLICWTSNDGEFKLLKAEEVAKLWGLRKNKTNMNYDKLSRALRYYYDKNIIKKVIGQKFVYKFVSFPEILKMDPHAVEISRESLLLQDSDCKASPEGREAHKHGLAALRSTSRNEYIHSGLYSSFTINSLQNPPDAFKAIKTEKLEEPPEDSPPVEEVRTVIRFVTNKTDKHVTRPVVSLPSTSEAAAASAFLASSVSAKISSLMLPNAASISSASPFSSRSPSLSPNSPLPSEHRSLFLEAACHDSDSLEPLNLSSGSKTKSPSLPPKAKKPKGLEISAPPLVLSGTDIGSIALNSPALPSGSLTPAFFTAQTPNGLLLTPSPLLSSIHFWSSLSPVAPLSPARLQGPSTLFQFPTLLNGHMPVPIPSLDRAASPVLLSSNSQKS
The gist of the method: as §1

SPIB, sequence (Q01892 whole entry): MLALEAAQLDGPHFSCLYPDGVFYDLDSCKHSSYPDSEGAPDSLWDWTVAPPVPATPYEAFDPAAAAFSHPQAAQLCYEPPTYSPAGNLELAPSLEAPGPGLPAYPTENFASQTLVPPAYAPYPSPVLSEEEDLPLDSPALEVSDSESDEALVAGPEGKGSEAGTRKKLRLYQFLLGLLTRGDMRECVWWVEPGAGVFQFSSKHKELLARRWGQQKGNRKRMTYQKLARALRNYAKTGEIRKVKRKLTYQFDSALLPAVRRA

Take CTCCTA: the binding signal with FLI1 was 1.47 fold enrichment (6-mer frequency, TF over GST control); with ELK1 it was 1.19 fold enrichment (6-mer frequency, TF over GST control); with GABPA, 1.38 fold enrichment (6-mer frequency, TF over GST control); with ERG, 1.22 fold enrichment (6-mer frequency, TF over GST control); with ELF1 it was 1.24 fold enrichment (6-mer frequency, TF over GST control); in the test with EHF, 1.25 fold enrichment (6-mer frequency, TF over GST control). Moreover, the binding signal is 1.46 fold enrichment (6-mer frequency, TF over GST control) in the test with SPI1; 1.4 fold enrichment (6-mer frequency, TF over GST control) with SPIB; 1.24 fold enrichment (6-mer frequency, TF over GST control) in the test with ELK3.

In the case of TCTTAC, the binding signal is 1.29 fold enrichment (6-mer frequency, TF over GST control) with FLI1; 1.36 fold enrichment (6-mer frequency, TF over GST control) in the test with ELK1; 1.33 fold enrichment (6-mer frequency, TF over GST control) in the test with GABPA; 1.23 fold enrichment (6-mer frequency, TF over GST control) with ERG; 1.32 fold enrichment (6-mer frequency, TF over GST control) with ELF1; 1.2 fold enrichment (6-mer frequency, TF over GST control) with EHF. Moreover, the binding signal in the test with SPI1 was 1.26 fold enrichment (6-mer frequency, TF over GST control); with SPIB it was 1.26 fold enrichment (6-mer frequency, TF over GST control); with ELK3, 1.3 fold enrichment (6-mer frequency, TF over GST control).

GATGAC: the binding signal with FLI1 was 1.58 fold enrichment (6-mer frequency, TF over GST control); with ELK1, 1.51 fold enrichment (6-mer frequency, TF over GST control); in the test with GABPA, 1.62 fold enrichment (6-mer frequency, TF over GST control); in the test with ERG it was 1.59 fold enrichment (6-mer frequency, TF over GST control); with ELF1, 1.6 fold enrichment (6-mer frequency, TF over GST control); with EHF it was 1.43 fold enrichment (6-mer frequency, TF over GST control). In addition, the binding signal with SPI1 was 1.58 fold enrichment (6-mer frequency, TF over GST control); with SPIB it was 1.45 fold enrichment (6-mer frequency, TF over GST control); with ELK3, 1.45 fold enrichment (6-mer frequency, TF over GST control).

As for AAGTTA, the binding signal was 1.25 fold enrichment (6-mer frequency, TF over GST control) with FLI1; 1.26 fold enrichment (6-mer frequency, TF over GST control) with ELK1; 1.19 fold enrichment (6-mer frequency, TF over GST control) with GABPA; 1.27 fold enrichment (6-mer frequency, TF over GST control) in the test with ERG; 1.27 fold enrichment (6-mer frequency, TF over GST control) with ELF1; 1.24 fold enrichment (6-mer frequency, TF over GST control) in the test with EHF. In addition, the binding signal was 1.24 fold enrichment (6-mer frequency, TF over GST control) with SPI1; 1.12 fold enrichment (6-mer frequency, TF over GST control) with SPIB; 1.23 fold enrichment (6-mer frequency, TF over GST control) in the test with ELK3.

In the case of TATGGG, the binding signal was 1.23 fold enrichment (6-mer frequency, TF over GST control) with FLI1; 1.06 fold enrichment (6-mer frequency, TF over GST control) with ELK1; 1.25 fold enrichment (6-mer frequency, TF over GST control) in the test with GABPA; 1.15 fold enrichment (6-mer frequency, TF over GST control) with ERG; 1.16 fold enrichment (6-mer frequency, TF over GST control) with ELF1; 1.37 fold enrichment (6-mer frequency, TF over GST control) with EHF. Also, the binding signal with SPI1 is 1.21 fold enrichment (6-mer frequency, TF over GST control); in the test with SPIB, 1.27 fold enrichment (6-mer frequency, TF over GST control); in the test with ELK3, 1.18 fold enrichment (6-mer frequency, TF over GST control).

As to GCTGAT, the binding signal is 1.11 fold enrichment (6-mer frequency, TF over GST control) in the test with FLI1; 1.1 fold enrichment (6-mer frequency, TF over GST control) in the test with ELK1; 1.18 fold enrichment (6-mer frequency, TF over GST control) in the test with GABPA; 1.1 fold enrichment (6-mer frequency, TF over GST control) with ERG; 1.22 fold enrichment (6-mer frequency, TF over GST control) in the test with ELF1; 1.33 fold enrichment (6-mer frequency, TF over GST control) with EHF. Moreover, the binding signal with SPI1 is 1.08 fold enrichment (6-mer frequency, TF over GST control); with SPIB, 1.11 fold enrichment (6-mer frequency, TF over GST control); with ELK3 it was 1.33 fold enrichment (6-mer frequency, TF over GST control).

Take TCTTCC: the binding signal in the test with FLI1 was 2.61 fold enrichment (6-mer frequency, TF over GST control); in the test with ELK1, 2.52 fold enrichment (6-mer frequency, TF over GST control); with GABPA it was 2.39 fold enrichment (6-mer frequency, TF over GST control); with ERG, 2.86 fold enrichment (6-mer frequency, TF over GST control); in the test with ELF1, 2.65 fold enrichment (6-mer frequency, TF over GST control); with EHF it was 2.76 fold enrichment (6-mer frequency, TF over GST control). Moreover, the binding signal with SPI1 is 2.46 fold enrichment (6-mer frequency, TF over GST control); in the test with SPIB, 2.75 fold enrichment (6-mer frequency, TF over GST control); in the test with ELK3, 2.79 fold enrichment (6-mer frequency, TF over GST control).

In the case of GTAAAT, the binding signal with FLI1 is 1.02 fold enrichment (6-mer frequency, TF over GST control); with ELK1, 1.09 fold enrichment (6-mer frequency, TF over GST control); with GABPA, 1.21 fold enrichment (6-mer frequency, TF over GST control); in the test with ERG, 1.14 fold enrichment (6-mer frequency, TF over GST control); with ELF1, 1.16 fold enrichment (6-mer frequency, TF over GST control); with EHF, 1.15 fold enrichment (6-mer frequency, TF over GST control). In addition, the binding signal in the test with SPI1 is 1.22 fold enrichment (6-mer frequency, TF over GST control); in the test with SPIB it was 1.18 fold enrichment (6-mer frequency, TF over GST control); in the test with ELK3, 1.16 fold enrichment (6-mer frequency, TF over GST control).

(Values after article PMC7862700, “An all-to-all approach to the identification of sequence-specific readers for epigenetic DNA modifications on cytosine”.)
